IL1B secr inh = blocks inflammasome-driven IL-1 beta release; THP-1 LPS/ATP IL-1B secretion, AlphaLISA, 16 h; active compounds read low; activity change, % at 57.5 µM; 360,000 compounds, 4.7% hits; in the data active = activity change below about -50%; inconclusive = mostly about -30% to -49%
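Secreted IL-1B measured by AlphaLISA bead assay after 16 h compound exposure of THP-1 cells; compounds (final up to 57.5 uM) added 1 h before LPS (250 ng/mL) and ATP (1.25 mM) stimulation; lower signal means less secretion.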
Gal4-VP16 FLuc = inhibits Gal4-VP16 luciferase reporter, ROR gamma counter-screen | Drosophila S2 Gal4-VP16 UAS-luciferase, luminescence, 20 h | Potency, µM (series often up to 53.6 µM), actives largely listed as inhibitors | 310,000 compounds, 3.5% hits | AID 2546;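 also: Gal4-VP16 expression switched on by copper sulfate through the metallothionein promoter; nearly all actives have a fitted effect of over 50% in size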
DT40 TDP1 no CPT = qHTS for Inhibitors of human tyrosyl-DNA phosphodiesterase 1 (TDP1): qHTS in cells in absence of CPT. DT40 Tdp1-/- hTDP1 cells, no CPT, ATP luminescence, 48 h. Potency, µM (doses to about 46.2 µM), hits mostly inhibitors. 420,000 compounds, 15% hits. AID 686978, 2013; also: nearly all actives have a fitted effect of over 55% in size
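Chicken DT40 Tdp1-/- cells complemented with human TDP1, screened without camptothecin (DMSO vehicle only), 400 cells/well. Compounds pin-transferred, cells incubated at 37 °C for at least 48 hr. Growth read as ATP-dependent luminescence (CellTiter-Glo, 30 min at RT).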
ELG1 DNA repair = ELG1-dependent DNA repair inhibition | HEK293T ELG1-luciferase reporter, luminescence, 16 h; DNA damage induced by 5-fluorouridine | Potency, µM (highest dose often 46.1 µM), actives largely listed as inhibitors | 330,000 compounds, 2.3% hits | AID 504467; also: nearly all actives have a fitted effect of over 55% in size
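Cells (2,000 per well) received 5-fluorouridine plus test compound or DMSO and were incubated 16 hr at 37 °C, 5% CO2. Luciferase activity was read by luminescence 30 min after ONE-Glo addition; signal suppression marked inhibition of damage-induced ELG1 function.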
TDP1 cell CPT = DT40-hTDP1 cell growth loss with CPT. AID 686979. 420,000 compounds, 12% hits. chicken DT40 Tdp1-/-;hTDP1 cells + 20 nM CPT, ATP luminescence, 48 h. Potency, µM (highest dose often 46.2 µM), most hits filed as inhibitors; also: nearly all actives have a fitted effect of over 55% in size
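Cell growth measured by CellTiter-Glo luminescence after a minimum 48 h, 37 C compound exposure with 20 nM CPT in Tdp1-knockout DT40 cells stably expressing hTDP1, seeded 400/well; qHTS titration format.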
RORg inh = ROR gamma (mouse) transcription inhibition. P51450. Drosophila S2 Gal4-RORgamma UAS-luciferase reporter, 20 h. Potency, µM (series often up to 53.6 µM), most hits filed as inhibitors. 310,000 compounds, 5.4% hits. AID 2551; also: nearly all actives have a fitted effect of over 60% in size
Target sequence (P51450 whole entry, looked up, the tested form may be a part): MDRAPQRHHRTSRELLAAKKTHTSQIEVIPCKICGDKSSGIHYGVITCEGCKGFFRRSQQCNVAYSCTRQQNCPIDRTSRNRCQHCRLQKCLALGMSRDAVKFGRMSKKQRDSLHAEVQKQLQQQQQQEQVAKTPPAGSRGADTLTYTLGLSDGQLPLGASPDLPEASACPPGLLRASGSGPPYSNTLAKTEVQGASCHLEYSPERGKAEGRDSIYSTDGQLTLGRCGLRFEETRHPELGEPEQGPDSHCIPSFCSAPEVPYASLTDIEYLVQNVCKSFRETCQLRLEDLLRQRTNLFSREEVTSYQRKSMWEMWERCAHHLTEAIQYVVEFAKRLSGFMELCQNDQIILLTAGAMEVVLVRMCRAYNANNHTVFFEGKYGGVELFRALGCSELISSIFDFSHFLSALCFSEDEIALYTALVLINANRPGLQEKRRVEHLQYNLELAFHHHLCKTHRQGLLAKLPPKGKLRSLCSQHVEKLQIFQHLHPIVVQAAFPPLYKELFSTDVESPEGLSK
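Luminescence from a UAS-regulated Photinus luciferase reporter in stably transfected Drosophila Schneider cells is measured; decreased signal marks ROR gamma inhibition. Fusion expression is induced by 700 uM copper sulfate for 20 hr.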
Of the large screens only hits and unclear results are named; the others gave an inactive call. Hits are enriched below; roughly 21% of the tested compounds scored in any of these assays. Unless noted, calls follow the shape of the dose curve; as a rule, active = well fitted curve in the direction sought with a large enough effect; inconclusive = small, poorly fitted or top-dose-only effect, or another doubt; inactive = no such curve, though single readings can be large; an effect the other way counts as inactive or inconclusive.

O=C(NC1CCCCCC1)C1CCN(c2nc3ccccc3o2)CC1	DT40 TDP1 no CPT 16µM, ELG1 DNA repair inconclusive, TDP1 cell CPT inconclusive
O=C(N/N=C/c1ccncc1)NC12CC3CC(CC(C3)C1)C2	DT40 TDP1 no CPT inconclusive
Cc1ccc(OCC(=O)NC2CCCC(C)C2C)c([N+](=O)[O-])n1 (configuration not stated)	ELG1 DNA repair inconclusive, TDP1 cell CPT inconclusive (no result: Gal4-VP16 FLuc, RORg inh)
Cn1nc(C(=O)Nc2cccc(S(=O)(=O)N3CCCCC3)c2)c2ccccc2c1=O	IL1B secr inh -54, DT40 TDP1 no CPT inconclusive, TDP1 cell CPT inconclusive (no result: Gal4-VP16 FLuc, RORg inh)
COc1ccc(C2c3c(oc4ccccc4c3=O)C(=O)N2Cc2ccncc2)cc1 (configuration not stated)	ELG1 DNA repair inconclusive (no result: IL1B secr inh, DT40 TDP1 no CPT, TDP1 cell CPT)
O=C(CSc1nnc(-c2cnccn2)n1Cc1ccco1)c1ccccc1	none
Cc1ccc(NC(=O)CC2S/C(=N/N=C/c3ccco3)NC2=O)cc1Cl (configuration not stated)	RORg inh inconclusive
Cc1cc2c(cc1S(=O)(=O)NC1CCCCC1C)OCC(=O)N2 (configuration not stated)	ELG1 DNA repair inconclusive, TDP1 cell CPT inconclusive
C=C1C(=O)C=C2CN(C(=O)c3ccccc3)[C@@](Cc3ccc(F)cc3)(C(=O)OC)[C@@H]12	IL1B secr inh -103, Gal4-VP16 FLuc 1.4µM, DT40 TDP1 no CPT 0.052µM, ELG1 DNA repair 2.9µM, TDP1 cell CPT 0.16µM, RORg inh 3.2µM
Nn1c(-c2ccco2)n[nH]c1=S	none
COc1ccc(OCC(=O)NNC(=O)c2cccs2)cc1	none
Cc1ccc(N(C(=O)c2ccccc2Cl)C2=NC(C)CS2)c(C)c1 (configuration not stated)	DT40 TDP1 no CPT 18µM, ELG1 DNA repair inconclusive, TDP1 cell CPT inconclusive
Cc1ccccc1OCc1nc2ccccc2c(=O)n1/N=C/c1cn[nH]c1-c1ccc(Br)cc1	Gal4-VP16 FLuc inconclusive, DT40 TDP1 no CPT inconclusive, ELG1 DNA repair 6.5µM, TDP1 cell CPT inconclusive, RORg inh inconclusive
Cc1cc(C(=O)CN2C(=O)CN(C)C2=O)c(C)n1-c1cccc(S(=O)(=O)N2CCOCC2)c1	DT40 TDP1 no CPT 4.61µM, ELG1 DNA repair inconclusive
COC(=O)c1ccc(/C=C2/SC(=S)N(CCCC(=O)Nc3ccc(O)cc3)C2=O)cc1	IL1B secr inh inconclusive, DT40 TDP1 no CPT 13µM, TDP1 cell CPT inconclusive
COc1ccccc1-c1cnn2c(NCc3ccccc3)cc(C)nc12	DT40 TDP1 no CPT inconclusive, TDP1 cell CPT inconclusive
COc1ccc(S(=O)(=O)N(Cc2ccccc2)Cc2nc3ccccc3c(=O)[nH]2)cc1	Gal4-VP16 FLuc 11µM, DT40 TDP1 no CPT 5.2µM, ELG1 DNA repair inconclusive, TDP1 cell CPT 4.6µM, RORg inh 13µM
O=C(O)CCN=CC1=C(O)CC(c2ccccc2)CC1=O (configuration not stated)	none
CCn1c(CSc2nc(C)cc(C)n2)nnc1SCC(=O)Nc1nc(-c2ccccc2)cs1	DT40 TDP1 no CPT inconclusive, TDP1 cell CPT 21µM
CCCCc1cc(=O)oc2cc(C)cc(OC(C)C(=O)NCc3ccncc3)c12 (configuration not stated)	IL1B secr inh inconclusive, ELG1 DNA repair inconclusive, TDP1 cell CPT inconclusive
CC(C)CN(CC(C)C)S(=O)(=O)c1ccc(C(=O)Nc2sc3c(c2C(N)=O)CCN(C(C)C)C3)cc1	DT40 TDP1 no CPT 9.2µM, TDP1 cell CPT 8.2µM (no result: IL1B secr inh, Gal4-VP16 FLuc, ELG1 DNA repair, RORg inh)
CCCNC(=O)C1CCC(Cn2c(=O)c3sccc3n(Cc3cccc(OC)c3)c2=O)CC1 (configuration not stated)	none (no result: IL1B secr inh, Gal4-VP16 FLuc, ELG1 DNA repair, RORg inh)
CCCCc1ccc(S(=O)(=O)NC(=O)C2(C)CCN2C(=O)C/C=C/c2ccccc2)cc1 (configuration not stated)	DT40 TDP1 no CPT inconclusive, TDP1 cell CPT inconclusive (no result: Gal4-VP16 FLuc, ELG1 DNA repair, RORg inh)
NC(=O)CSc1nnc(-c2cc3ccccc3o2)n1Cc1ccccc1	RORg inh inconclusive
CCN(CC1COc2ccccc2O1)C(=O)c1ccc(Cl)c(S(=O)(=O)N2CC(C)OC(C)C2)c1 (configuration not stated)	DT40 TDP1 no CPT 4.6µM, TDP1 cell CPT 7.3µM (no result: Gal4-VP16 FLuc, RORg inh)
Cc1ccc(C2=NN3C(C(=O)c4ccccc4)Oc4ccccc4C3C2)cc1 (configuration not stated)	DT40 TDP1 no CPT inconclusive, ELG1 DNA repair inconclusive, TDP1 cell CPT inconclusive
CN(C)C(=S)N=Nc1[nH]c2ccccc2c1O	Gal4-VP16 FLuc 5.6µM, DT40 TDP1 no CPT 0.52µM, ELG1 DNA repair inconclusive, TDP1 cell CPT 0.58µM, RORg inh 0.89µM

Bioassay records: PubChem BioAssay, National Center for Advancing Translational Sciences (NCATS)
